From PubChem BioAssay
Rows were chosen to be rich in hits. Some 3.3% of all compounds tested hit in one or more screens of this group.
USP2a inh: qHTS Assay for Inhibitors of Ubiquitin-specific Protease USP2a Using CHOP2 as the Reporter; AID 463254, 2010; Ubiquitin carboxyl-terminal hydrolase 2 (Homo sapiens), O75604; USP2 core, Ub-CHOP2 coupled fluorogenic reporter, 485/531; Potency, µM (highest dose often 38.3 µM), for inactives: top-dose activity change, negative = inhibition, most hits filed as inhibitors; actives 0.01% (n = 330,000);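 note: potency is the fitted concentration of half-maximal effect; plate controls were DMSO wells for no effect and full inhibition by NEM control for full effect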
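Deubiquitinase activity read as fluorescence (485/531 nm) after Ub-CHOP2 cleavage activates the enterokinase reporter on its substrate; USP2 core 10nM, Ub-CHOP2 and substrate 25nM each, 30min compound preincubation then 60min RT; data normalized to NEM, curves fitted.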
WRN helicase inh: qHTS for Inhibitors of WRN Helicase; AID 651768, 2012; actives 0.46% (n = 360,000); WRN helicase unwinding, fluorescent forked duplex, kinetic; Bifunctional 3'-5' exonuclease/ATP-dependent helicase WRN (Homo sapiens), Q14191; Potency, µM (highest dose often 114 µM), without a hit: at the top dose activity change, negative = inhibition, usual class: inhibitors; note: potency is the fitted concentration of half-maximal effect; nearly all actives have a fitted effect of over 55% in size
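Kinetic red-fluorescence monitoring (525/598 nm) tracks WRN helicase activity after 100 nM fluorophore-quencher forked duplex and 2 mM ATP are added to 20 nM enzyme pretreated 15 min at room temperature with compound.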
PI5P4Ka inh: qHTS for Inhibitors of phosphatidylinositol 5-phosphate 4-kinase (PI5P4K). Phosphatidylinositol 5-phosphate 4-kinase type-2 alpha (Homo sapiens), P48426. PI5P4Kalpha enzyme, ADP-Glo luminescence, 60 min; stronger effect = lower value. max response, %. actives 1.2% (n = 330,000). AID 652105, 2013; active = max response of -50% or lower; inconclusive = between -30% and -50%; inactive = -30% or higher; note: value at the top dose of about 77 µM
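PI5P4Kalpha ADP-Glo assay; 5 microM ATP final; 60 min RT reaction; HEPES pH 7.4/EGTA/CHAPS, 5% DMSO; controls lacking substrate or enzyme; luminescent end-point.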
USP1-UAF1 inh: Inhibitors of USP1/UAF1: Primary Screen; Ubiquitin carboxyl-terminal hydrolase 1 (Homo sapiens), O94782; recombinant USP1/UAF1, Ub-Rhodamine cleavage fluorescence; Potency, µM (series often up to 57.1 µM), for the others: at the top dose activity change, negative = inhibition, actives largely listed as inhibitors; actives 0.23% (n = 390,000); note: potency is the fitted concentration of half-maximal effect; nearly all actives have a fitted effect of over 60% in size
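Step one: compound is pinned into 1nM USP1/UAF1 in HEPES pH 7.8 buffer with TCEP. Step two: 15 min room-temperature incubation. Step three: Ub-Rho (150nM final) starts cleavage, tracked by fluorescence over six one-minute reads.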
PLK1 PBD inh: qHTS for Inhibitors of PLK1-PDB (polo-like kinase 1 - polo-box domain): Primary Screen. actives 2.8% (n = 360,000). Serine/threonine-protein kinase PLK1 (Homo sapiens), P53350. Plk1 PBD binding of FITC phosphopeptide, fluorescence polarization. AID 720504, 2013. Potency, µM, for the others: max response, negative = inhibition, usual class: inhibitors; note: potency is the fitted concentration of half-maximal effect; series mostly up to about 57 µM; nearly all actives have a fitted effect of over 65% in size
Target sequence (P53350 whole entry, looked up, the tested form may be a part): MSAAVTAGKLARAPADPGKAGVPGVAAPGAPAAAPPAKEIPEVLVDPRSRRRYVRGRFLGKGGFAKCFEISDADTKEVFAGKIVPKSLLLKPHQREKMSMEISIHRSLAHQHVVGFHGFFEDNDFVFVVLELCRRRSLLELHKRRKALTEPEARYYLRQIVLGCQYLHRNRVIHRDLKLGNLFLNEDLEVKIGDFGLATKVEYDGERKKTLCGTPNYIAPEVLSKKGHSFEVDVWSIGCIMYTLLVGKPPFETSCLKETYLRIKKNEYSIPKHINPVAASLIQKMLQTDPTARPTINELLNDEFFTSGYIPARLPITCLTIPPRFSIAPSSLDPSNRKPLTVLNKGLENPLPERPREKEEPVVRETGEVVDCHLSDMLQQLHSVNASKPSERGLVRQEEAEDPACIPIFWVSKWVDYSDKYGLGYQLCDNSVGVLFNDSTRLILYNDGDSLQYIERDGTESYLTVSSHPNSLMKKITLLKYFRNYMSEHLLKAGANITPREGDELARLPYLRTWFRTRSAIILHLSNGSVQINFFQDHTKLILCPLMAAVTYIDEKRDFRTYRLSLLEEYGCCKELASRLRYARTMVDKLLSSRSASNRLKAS
* = called active by the depositor; ? = inconclusive; nt = no result given; [ ] = another dose, or the depositor's remark. Unless noted, calls come from the whole dose curve; as a rule, active = well fitted curve in the direction sought with a large enough effect; inconclusive = small, poorly fitted or top-dose-only effect, or another doubt; inactive = no such curve, though single readings can be large; an effect the other way counts as inactive or inconclusive. Unless noted, % is set by controls: 0 for no effect and ±100 for the full control effect.

SMILES	USP2a inh	WRN helicase inh	PI5P4Ka inh	USP1-UAF1 inh	PLK1 PBD inh
CCC(C)N1C(=O)/C(=C\c2ccc(N3CCCCCC3)cc2)C(=O)NC1=S (configuration not stated)	0%	?	-58*	-7%	?
COc1ccccc1NC1(C#N)CCCCC1	0%	4%	1	-7%	-15%
O=C1NC(=O)C(=Cc2ccc(OCCOc3ccc([N+](=O)[O-])cc3)cc2)C(=O)N1	2%	-28%[11.6 µM]	-63*	-11%	2.7µM*
CC(=O)c1ccc2c(c1)C1C(Cl)C(Sc3ccccc3[N+](=O)[O-])CC1C(c1ccccc1)N2 (configuration not stated)	-2%	-21%	-3	-15%	15µM*
CCOC(=O)c1c(NS(=O)(=O)c2ccccc2)n(CCCOC)c2nc3ccccc3nc12	2%	-30%	1	1.8µM*	-25%
CN1C(=O)C(=Cc2cn(CC#N)c3ccccc23)C(=O)N(C)C1=O	3%	-6%	?	?	1.2µM*
CCOC(=O)c1c(/N=C/c2c(O)n(-c3ccc(F)cc3)c(=S)[nH]c2=O)sc2c1CCCC2	4%	-12%	-3	-6%	-17%
COC(=O)C(O)(c1ccc(N(C)C(=O)c2cccs2)cc1)C(F)(F)F (configuration not stated)	-1%	-18%	-21	-14%	24µM*
CC(=O)N1CCN(c2ccc([N+](=O)[O-])cc2C=C2C(=O)NC(=O)NC2=O)CC1	-1%	-21%	1	-5%	?
CC(C)CN(CC(C)C)c1ccc(C=C2C(=O)NC(=S)NC2=O)cc1[N+](=O)[O-]	-9%	56µM*	-101*	?	2.7µM*
CN1C(=O)C(=Cc2ccc(Sc3ccccc3)o2)C(=O)N(C)C1=O	0%	?	3	0%	?
CCOc1ccc(N2C(=O)NC(=O)/C(=C\c3ccc(N4CCCCC4)o3)C2=O)cc1	11%	3%	3	?	80%
CC1(C(=O)O)CCC2(C)CCC3(C)C(=CC(=O)C4C5(C)CCC(=O)C(C)(C)C5CCC43C)C2C1 (configuration not stated)	nt	7%	3	?	-11%
Cn1cc(C(=O)Cc2ccccc2)c2ccccc21	3%	-10%	-13	-20%	27µM*
O=C1NC(=O)N(c2cccc(F)c2)C(=O)/C1=C/c1ccc(N2CCOCC2)cc1	0%	-8%	-61*	2%	12µM*
Cc1nnc(NC(=O)c2cccn(Cc3ccc(Cl)cc3)c2=O)s1	nt	nt	nt	-20%	nt
CN1CC[C@@]2(C)c3cc(O)ccc3N(C)[C@@H]12	nt	39%	-25	28µM*	5.3µM*
COc1ccc(NC(=O)CN2C(=O)C(C)N=C(c3ccccc3F)c3cc(Cl)ccc32)c(OC)c1 (configuration not stated)	nt	nt	nt	-10%	nt
Cc1cc(=O)oc2cc(OCC(=O)N3CCN(Cc4ccc5c(c4)OCO5)CC3)ccc12	-1%	-4%	1	-9%	-3%
Cc1ccccc1-n1c(O)c(/C=N/NC(=O)c2ccccc2O)c(=O)[nH]c1=S	0%	-11%	-69*	?	4.2µM*
O=C1NC(=O)N(CCc2ccc(F)cc2)C(=O)/C1=C\C=C\c1ccccc1	0%	-18%	-4	-7%	?
CCOC(=O)[C@]12Cc3cc(OC)ccc3[C@H]1N(CC(=O)OC)C(=O)c1cc(OC)ccc12	nt	-2%	1	nt	13µM*
C(#CCN1CCCCC1)CN1CCCCC1	nt	-5%	-1	nt	-5%
COc1ccc(-n2c(=S)[nH]c3c(sc(=S)n3-c3ccccc3)c2=O)c(OC)c1	0%	?	?	-5%	2.4µM*
Cc1ccc(N2C(=O)NC(=O)/C(=C/c3ccc(OC(=O)c4cccs4)cc3)C2=O)cc1	0%	50µM*	nt	-18%	9.5µM*
SMILES	USP2a inh	WRN helicase inh	PI5P4Ka inh	USP1-UAF1 inh	PLK1 PBD inh
NC(=O)c1ccc(N=Cc2c(O)n(Cc3ccco3)c(=O)[nH]c2=O)cc1	5%	50µM*	-79*	-23%	?
COc1ccc2[nH]c3c(c2c1)CCN1C(=O)C(CC(=O)NCc2cccc(C(F)(F)F)c2)C[C@H](C(=O)N2CCCCC2)[C@@]31C (some centres not stated)	-6%	-7%	14	?	0%
CCC(C)N1C(=O)/C(=C\c2cc3c4c(c2)CCCN4CCC3)C(=O)NC1=S (configuration not stated)	-1%	?	?	-19%	0.95µM*
C[C@]12CC[C@H]3[C@@H](CCC4=CC(=O)CC[C@@H]43)[C@@H]1CC[C@@H]2O	-1%	8%	-5	-20%	-15%
COc1ccc(N2C(=O)/C(=C/c3cc(C)n(-c4ccc(C)cn4)c3C)C(=O)NC2=S)c(OC)c1	3%	-21%[11.6 µM]	?	-23%	30µM*
Cc1ccc(Cn2cccc(C(=O)Nc3ccc4c(c3)OCCO4)c2=O)cc1	nt	nt	nt	-16%	nt
Cc1nc2ccccc2c(=O)n1-c1cc(F)ccc1F	4%	5%	-6	-9%	-5%
O=C1NC(=O)N(c2ccc(Cl)cc2)C(=O)/C1=C\c1ccc(Sc2nc3ccccc3[nH]2)o1	-1%	25µM*	-87*	?	3.8µM*
Cc1cc(C=C2C(=O)N(C)C(=O)N(C)C2=O)c(C)n1-c1ccccc1	0%	1%	-4	-11%	-4%
O=C(O)c1cn(Cc2ccccc2)nc1-c1ccccc1	1%	-2%[57.1 µM]	1	-15%	4%
Cc1cc(=O)oc2c(C)c(OCC(=O)N3CCC(C(=O)O)(c4ccccc4)CC3)ccc12	-2%	1%	-9	-26%	1%
COC(=O)C1=C(c2cccc(OC)c2OC)C[C@@H]2CC[C@H]1N2C(=O)NCc1ccc(C(F)(F)F)cc1	nt	4%	-7	-28%	-3%
CC(C)c1ccc(C(c2c(O)c3ccccc3oc2=O)c2c(O)c3ccccc3oc2=O)cc1	nt	-15%[11.6 µM]	-15	28µM*	21µM*
O=c1[nH]c(=O)n(Cc2ccco2)c(O)c1C=NCc1cccs1	nt	-15%	nt	-25%	-9%
CN(C)C1C(=O)C(C(N)=O)=C(O)C2(O)C(=O)C3=C(O)c4c(O)cccc4C(C)(O)C3C(O)C12 (configuration not stated)	-4%	-35%	-54*	-21%	-9%
COc1ccc(CN2C(=O)NC(=O)/C(=C/c3ccc([N+](=O)[O-])o3)C2=O)cc1	0%	nt	nt	nt	nt
S=C1Nc2ccccc2Sc2ccccc21	1%	-13%	-7	-9%	27µM*
Clc1cccc(/C=N\Nc2nccs2)c1	-2%	-17%	-13	-22%	?
Cc1ccc(Cn2cccc(C(=O)Nc3ccc4c(c3)OCO4)c2=O)cc1	nt	nt	nt	-8%	nt
CCOP(=O)(/C(C#N)=C(\C)O)c1ccccc1 (configuration not stated)	3%	8%	-9	-24%	21µM*
